Methyltransferases = Primary Screen for Target Class Profiling of Small Molecule Inhibitors of Methyltransferases; calls only at 40 µM; 25,000 compounds, 3.9% hits; purified enzyme, MTase-Glo SAH luminescence; hits give low values; call rule not given here
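Each enzyme was reacted with SAM and its substrate, with compounds tested once at 40 uM; SAH formed was read by MTase-Glo luminescence.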
* hit, by the source's call; i = inactive; + = active, no number; ! = repeats disagree. The sample as a whole holds a higher share of hits than the screen did. % is set by controls: 0 for no effect and ±100 for the full control effect.

SMILES | Methyltransferases
NC[C@H]1O[C@@H](n2cnc3c(N)ncnc32)[C@H](O)[C@@H]1O | +
CCCCN1C(=O)c2cc3c(OC)ccc(OC)c3n2CC1(C)C(=O)NC1CCC(C)CC1 (configuration not stated) | i
COc1cccc(CNC(=O)c2ccc3c(=O)nc4c(-c5ccc(C)cc5)n[nH]n4c3c2)c1 | i
c1ccc(CC2=NOC3(CCN(Cc4c[nH]c5ccccc45)CC3)C2)cc1 | i
CCN(CC)CCCNC(=O)c1cc2n(n1)CC(C)(C(=O)NCc1ccccc1)N(C)C2=O (configuration not stated) | i
CC1CCN(S(=O)(=O)c2ccc3c(ccn3CC(=O)NCc3ccc(OC(C)C)cc3)c2)CC1 | i
Oc1ccc(CNc2ccccc2F)c2cccnc12 | +
NC(=O)c1ccccc1 | i
O=C(Nc1ccccc1)c1cc([N+](=O)[O-])ccc1Cl | i
CCOc1ccc(CN2C(=O)c3cc4occc4n3CC2(C)C(=O)NC2CCC(C)CC2)cc1 (configuration not stated) | i
Cc1cc2c(cc3n2CC(C(=O)NC2CCCCCC2)(c2ccccc2)N(Cc2ccccc2)C3=O)o1 (configuration not stated) | i
CC1(C)CC[C@]2(C(=O)O[C@@H]3O[C@H](CO)[C@@H](O)[C@H](O)[C@H]3O)CC[C@]3(C)C(=CCC4[C@@]5(C)C[C@@H](O)[C@H](O)C(C)(C)C5[C@H](O)C[C@]43C)[C@@H]2[C@@H]1O (some centres not stated) | i
CCOC(=O)c1cccc(Nc2cc(C)nc3ccc(C)cc23)c1 | +
COc1cccc(C(=O)NCC2CCCN(Cc3ccccn3)C2)c1OC (configuration not stated) | i
Cc1ccc(Cn2nc3n(CCC(C)C)c(=O)c4ccc(C(=O)NCC(C)C)cc4n3c2=O)cc1 | i
CCc1ccc(NC(=O)CN(C)S(=O)(=O)c2ccc3[nH]c4c(c3c2)CCCC4)cc1 | i
C/C=C(\C)C(=O)O[C@H]1[C@@H](O[C@]2(COC(=O)CC(C)C)O[C@H](COC(=O)C(C)C)[C@@H](OC(C)=O)[C@@H]2O)O[C@H](COC(C)=O)[C@@H](O)[C@@H]1O | +
CCCCN1C(=O)c2cc(C(=O)Nc3ccc(F)cc3Cl)nn2CC1(C)C(=O)NC1CCCC1 (configuration not stated) | i
CCc1ccc(CNC(=O)CCn2ccc3cc(S(=O)(=O)N4CCCCC4)ccc32)cc1 | i
COc1ccccc1CNS(=O)(=O)c1ccc2[nH]c3c(c2c1)CCCC3 | i
O=C(Cn1c(=O)oc2cc(S(=O)(=O)N3CCCC3)ccc21)NCCC1=CCCCC1 | i
COC(=O)c1cc2n(n1)CC(C)(C(=O)NC1CCC(C)CC1)N(Cc1ccccc1F)C2=O (configuration not stated) | i
CCc1ccc(S(=O)(=O)Nc2ccc3c(c2)n(C)c(=O)n3C)cc1 | i
COc1ccc(CNC(=O)C(C)n2ccc3cc(S(=O)(=O)N4CCCCC4)ccc32)c(OC)c1 (configuration not stated) | i
C[C@H](Oc1cc(-c2cnn(C3CCNCC3)c2)cnc1N)c1c(Cl)ccc(F)c1Cl | +
SMILES | Methyltransferases
CCOC(=O)c1cc2n(n1)CC(C)(C(=O)NC1CCC(C)CC1)N(c1ccc(C)c(C)c1)C2=O (configuration not stated) | i
Cc1ccc(Cn2c(=O)c3ccccc3n3c(=O)n(CC(=O)Nc4ccc(C)cc4C)nc23)cc1 | i
CC1CCC2(CO)C(C(=O)O)=CCCC2C1(C)CCc1ccoc1 (configuration not stated) | +
COc1ccccc1-c1ccc(CN2CCCC(c3nc4ccc(C)cc4c(=O)[nH]3)C2)cc1 (configuration not stated) | i
Cc1ccc(CNC(=O)CCc2nnc3n(Cc4ccc(F)cc4)c(=O)c4ccccc4n23)cc1 | i
OC[C@H]1O[C@@H](Oc2ccc(O)c3cccc(O)c23)[C@H](O)[C@@H](O)[C@@H]1O | +
Cc1ccc(Cn2c(=O)c3ccccc3n3c(CCC(=O)NCc4ccccc4Cl)nnc23)cc1 | i
COc1ccc(Br)cc1CNC(=O)c1cc2n(n1)CC(C)(C(=O)NCc1ccccc1)N(C)C2=O (configuration not stated) | i
Cc1cc(C)cc(NC(=O)Cn2nc3n(C)c(=O)c4ccc(C(=O)NC5CCCC5)cc4n3c2=O)c1 | i
O=C(c1ccnc(-c2ccncc2)c1)N1CCCC1 | i
O=C(NCCc1ccccc1)c1ccc2c(=O)nc3c(-c4cccc(C(F)(F)F)c4)n[nH]n3c2c1 | i
CC(C)Oc1ccc(CN2C(=O)c3oc4ccccc4c3OCC2(C)C(=O)NC2CCCC2)cc1 (configuration not stated) | i
O=C(NC1CCN(Cc2ccccc2)CC1)C1CCCN(c2cnc3nccnc3c2)C1 (configuration not stated) | i
O=C(CCc1nnc2n(Cc3ccc(Cl)cc3)c(=O)c3ccccc3n12)N1CC=C(c2ccccc2)CC1 | i
CC(C)c1cccc2c(-c3ccccc3)cc(-c3ccc(-c4ccc(C(=O)O)cc4)[nH]3)nc12 | +
CC1CCN(S(=O)(=O)c2ccc3c(ccn3CC(=O)NCc3ccco3)c2)CC1 | i
CCCN1C(=O)c2c(C(=O)NCc3ccc(OC(C)C)cc3)ncn2CC1(C)C(=O)NCCC(C)C (configuration not stated) | i
Cc1cccc(-c2nnn3c2nc(NC2CCCC2)c2ccccc23)c1 | i
O=C(c1nc2c(o1)CCN(Cc1cccc(F)c1)CC2)N1CCOCC1 | i
O=C(Nc1cc2cc[nH]c2cn1)c1ccccc1 | +
Cc1[nH]c(=O)c(C#N)cc1-c1ccc2nccn2c1 | +
CCC(C)NC(=O)Cn1nc2n(C(C)C)c(=O)c3ccc(C(=O)NC4CCCCC4)cc3n2c1=O (configuration not stated) | i
CCOC(=O)Nc1ccc(NCc2ccc(F)cc2)nc1N | +
CC1(C(=O)NC2CCCCCCC2)Cn2c(ccc2-c2ccco2)C(=O)N1CCN1CCOCC1 (configuration not stated) | i
CCCn1c(=O)c2ccccc2n2c(SCC(=O)Nc3ccc(F)cc3F)nnc12 | i
SMILES | Methyltransferases
CC1(C(=O)NC2CCCCC2)Cn2c(cc3sccc32)C(=O)N1CCN1CCCCCC1 (configuration not stated) | i
CCOc1cccc(C2c3cccn3-c3sc4c(c3CN2C(=O)NC(C)C)CCCC4)c1 (configuration not stated) | i
Cn1c(=O)n(C)c2cc(S(=O)(=O)Nc3ccc(Br)cc3)ccc21 | i
Cn1c(=O)c2ccc(C(=O)NC3CCCC3)cc2n2c(SCC(=O)Nc3ccc(F)cc3)nnc12 | i
CCC1c2ccc(C)n2CCN1C(=O)Nc1cc(Cl)c(OC)cc1OC (configuration not stated) | i
CCC1(O)CC2c3cc(OC)c(OC)cc3CCN2CC1CC(C)C (configuration not stated) | i
Cc1cccc(C2c3cccn3-c3sc4c(c3CN2C(=O)NC(C)C)CCCC4)c1 (configuration not stated) | i
COc1ccc(Cl)cc1S(=O)(=O)NCCn1c(-c2ccc(F)cc2)nc2ccccc21 | i
Cc1cc(F)ccc1NC(=O)Cn1nc2nc(Nc3ccc(F)cc3)ccn2c1=O | i

Bioassay records from PubChem.
